Measured values from PubChem BioAssay AID1645886 (National Center for Advancing Translational Sciences (NCATS), 2021).
The campaign covered roughly 16,000 compounds. About 260 (1.6%) were called active. Inconclusive results (about 14%) are left out. The call rests on the fitted dose curve; in most records, active means well fitted inhibition curve with a large enough effect; inconclusive means small, poorly fitted or top-dose-only effect; inactive means no such curve, though single readings can be large or run the other way. The entries come from a sample that favours actives as a whole. Where a SMILES comes first, the peptide text is derived from it. Bridges are numbered along the chain shown (N, C = ends). [ ]: non-standard residue; d: D form. The star is where a group is joined. X4 = CC[C@H](C)CCCCC(=O)*; Dab = NCC[C@H](N)C(=O)O

These compounds were tested against Rap guanine nucleotide exchange factor 4 (Homo sapiens) (UniProt Q8WZA2) (assay: Validation qHTS for antagonist of cAMP-regulated guanine nucleotide exchange factor 4 (EPAC2)). Conditions: EPAC2 Rap1B BODIPY-GDP exchange, fluorescence; series mostly up to 112 µM.
Description: Principle Investigator: Xiaodong Cheng Ph.D. The University of Texas Medical Branch, […], TX MLPCN Grant: NS066510 In multi-cellular eukaryotic organisms, the effects of cAMP are transduced by two ubiquitously-expressed intracellular cAMP receptors, the classic protein kinase A/cAMP-dependent protein kinase (PKA/cAPK) and the more recently discovered exchange protein directly activated by cAMP/cAMP-regulated guanine nucleotide exchange factor (EPAC/cAMP-GEF). Both PKA and EPAC are ubiquitously expressed in all tissues, and an increase in intracellular cAMP levels will lead to the activation of both PKA and EPAC. Therefore, careful dissections of the individual role and relative contribution of EPAC and PKA within the overall cAMP signaling in various model systems are critical for further elucidating the mechanism of cAMP signaling. To date no EPAC-specific antagonists and agonist, as well as isoform-specific agonists have been reported, and developing EPAC-specific pharmacological probes to determine the physiological functions that EPAC play in the overall cAMP-mediated signaling remains a major challenge within the research field. Furthermore, identified regulators of EPAC may lead to new mechanism-based therapeutic strategies specifically targeting the EPAC / cAMP-signaling components as EPAC has been implicated to play important roles in major human pathological conditions such as diabetes, heart disease, and cancer. This qHTS will be used to screen the Molecular Libraries Small Molecule Repository (MLSMR) as a concentration-titration series using the NCGC unique quantitative screening (qHTS) platform to find activators for EPAC1. In addition, this assay will also be used as a counterscreen for the EPAC2 qHTS. This fluorescent based assay is developed and validated for EPAC1 that measures exchange using EPAC effector Rap1 complex with BODIPY-GDP, a GDP analog with a tethered fluorophores. Activators are identified by monitoring the change in fluorescence signal as the exchanged free BODIPY-GDP has a reduced fluorescence compared to Rap1-bound BODIPY-GDP. Increase in signal (activation) is the desired outcome for the EPAC1 agonist while no activity in this assay is desired for the EPAC2 agonist counterscreen. Reference: [1] de Rooij, J., Zwartkruis, F. J., Verheijen, M. H., Cool, R. H., Nijman, S. M., Wittinghofer, A., and Bos, J.L. (1998) Nature 396, 474-477.
Briefly, three uL of reagents (100 nM EPAC2, 250 nM RAP1B-BODIPY-GDP, 50 uM GDP) were dispensed into a 1536-well Greiner black solid-bottom medium binding assay plate. Controls and test compounds (23 nL) were transferred to the plate via a Kalypsys pin tool equipped with a 1536-pin array. The plates were centrifuged at 1,000 rpm for 15 seconds followed by 5 minute incubation at room temperature. The assay plates were read at 5 minute intervals for 30 minutes in the ViewLux plate reader using 480nm excitation and 540nm emission filters. The results were normalized to the agonist positive control of 6.5 mM cAMP.
Further: nearly all actives have a fitted effect of over 40% in size.

Sequence of Rap guanine nucleotide exchange factor 4 (Homo sapiens) (Q8WZA2 whole entry, looked up): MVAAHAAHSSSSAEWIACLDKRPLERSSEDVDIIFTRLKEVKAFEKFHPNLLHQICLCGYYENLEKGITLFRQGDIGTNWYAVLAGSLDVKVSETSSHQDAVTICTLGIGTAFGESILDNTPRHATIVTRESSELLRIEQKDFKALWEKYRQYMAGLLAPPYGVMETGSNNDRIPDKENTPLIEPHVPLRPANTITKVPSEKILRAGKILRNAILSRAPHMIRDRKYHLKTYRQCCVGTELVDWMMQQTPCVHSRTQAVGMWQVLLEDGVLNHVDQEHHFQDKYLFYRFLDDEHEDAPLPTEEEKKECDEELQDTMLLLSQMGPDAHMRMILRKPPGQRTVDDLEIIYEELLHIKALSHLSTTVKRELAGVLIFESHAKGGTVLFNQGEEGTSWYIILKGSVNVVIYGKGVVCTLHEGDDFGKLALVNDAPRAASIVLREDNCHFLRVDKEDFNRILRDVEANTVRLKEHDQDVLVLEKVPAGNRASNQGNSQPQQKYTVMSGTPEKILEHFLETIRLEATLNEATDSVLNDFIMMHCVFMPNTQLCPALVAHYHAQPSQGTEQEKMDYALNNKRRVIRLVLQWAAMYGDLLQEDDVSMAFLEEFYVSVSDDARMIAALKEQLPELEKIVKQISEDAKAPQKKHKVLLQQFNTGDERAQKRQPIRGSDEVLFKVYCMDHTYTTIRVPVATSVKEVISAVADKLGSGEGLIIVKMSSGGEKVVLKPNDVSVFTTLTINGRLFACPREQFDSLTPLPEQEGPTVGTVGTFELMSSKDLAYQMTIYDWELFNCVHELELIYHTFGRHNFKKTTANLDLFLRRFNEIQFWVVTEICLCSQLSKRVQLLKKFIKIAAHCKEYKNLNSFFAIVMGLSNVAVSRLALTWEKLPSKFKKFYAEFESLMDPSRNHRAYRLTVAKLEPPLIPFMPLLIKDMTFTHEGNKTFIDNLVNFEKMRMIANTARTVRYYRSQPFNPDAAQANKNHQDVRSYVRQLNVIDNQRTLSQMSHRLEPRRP

Potency, inactive:
c1ccc(CNc2ncncc2-c2cccnc2)cc1, CC(C)=CC1C(C(=O)O)C1(C)C (stereo unspecified), CC(=O)N1CCC2(CCCN(Cc3ccccc3)C2)CC1, COc1ccc(Oc2ncc3nc(C)c(=O)n(-c4ccccc4)c3n2)cc1, COc1ccc(NC(=O)N2CC3(CCN(C(=O)c4cccn4C)CC3)C2)cc1, COc1ccc(-c2nc3cnc(N(C)C)nc3n(Cc3cccs3)c2=O)cc1, NNc1nnc(NN)c2ccccc12, COc1ccc2[nH]cc(CCNc3ncnc4ccc(-c5ccccc5CN(C)C)cc34)c2c1, CC(C)C1=CC2=CC[C@H]3[C@](C)(C(=O)O)CCC[C@]3(C)C2CC1 (stereo partly specified), COc1ccc(CN2CCC3(CCC(CNC(=O)c4ccco4)O3)CC2)cc1OC (stereo unspecified), COc1ccc(CN(C)CCn2cc(C(=O)N3CCSCC3)nn2)cc1C, CCC(C)[C@@H](N)C(=O)O (stereo partly specified), CC[C@H](C)CCCCC(=O)N[C@@H](CCN)C(=O)N[C@H](C(=O)N[C@@H](CCN)C(=O)N[C@H]1CCNC(=O)[C@@H]([C@H](C)O)NC(=O)[C@H](CCN)NC(=O)[C@H](CCN)NC(=O)[C@H](CC(C)C)NC(=O)[C@@H](CC(C)C)NC(=O)[C@H](CCN)NC1=O)[C@@H](C)O (X4-[Dab]T[Dab][Dab][Dab][dL]L[Dab][Dab][dT]; lactam 4-C), N#C/C(=C\c1ccc(O)c(O)c1)C(=O)NCc1ccccc1, CC1(C)S[C@@H]2[C@H](NC(=O)COc3ccccc3)C(=O)N2C1C(=O)OCc1ccccc1 (stereo partly specified), C[C@@H]1O[C@@H](OC[C@H]2O[C@@H](Oc3c(-c4cccc(O)c4O)oc4cc(O)cc(O)c4c3=O)[C@H](O)[C@@H](O)[C@@H]2O)[C@H](O)[C@H](O)[C@H]1O, CCCS(=O)(=O)NCc1c(C)ncc2c1CCN(C(=O)c1ccc(F)c(F)c1)C2, O=C(Nc1cccc(F)c1)N1CCC2(CC1)CCN(S(=O)(=O)c1ccccc1)CC2, COc1cccc(CN2CCC3(CC2)c2ccccc2[C@@H](NC(=O)c2ccccc2OC)[C@@H]3O)c1, CC(C)=CCC/C(C)=C/CC/C(C)=C/CC/C(C)=C/CO, O=C1c2ccccc2C(=O)C1c1ccccc1, CC1(C)O[C@@H]2C[C@@H]3[C@H]4C[C@@H](F)C5=CC(=O)C=C[C@]5(C)[C@@]4(F)[C@@H](O)C[C@]3(C)[C@]2(C(=O)CO)O1, CC(N)(C(=O)O)c1ccc(-c2nn[nH]n2)cc1 (stereo unspecified), c1cncc(-c2nc(N3CCNCC3)c3ccccc3n2)c1, O=C1CCNCCN1[C@H](CO)Cc1ccccc1, Cn1cccc1C(=O)N1CCC[C@@]2(CCN(Cc3nccs3)C2)C1, CC1OC(OCC2OC(Oc3c(-c4ccc(O)c(O)c4)oc4cc(O)cc(O)c4c3=O)C(O)C(O)C2O)[C@@H](O)C(O)C1O (stereo partly specified), COCCn1c(=O)c(-c2cc(F)cc(F)c2)nc2cnc(N3CCNCC3)nc21, CN1C(=O)CN2CCc3ccccc3C2c2cc(Cl)ccc21 (stereo unspecified), COc1ccccc1CNc1ccnc(-c2c(C)noc2C)n1, O=C(Oc1cc(OC(=O)c2ccccc2)c2c(c1)OC(c1ccc(OC(=O)c3ccccc3)c(OC(=O)c3ccccc3)c1)[C@@H](OC(=O)c1ccccc1)C2)c1ccccc1 (stereo partly specified), COc1ccc2c(c1)CCc1cnc(-n3ncc(C(=O)NCCN4CCOCC4)c3C)nc1-2, CO/N=C(\C(=O)N[C@@H]1C(=O)N2C(C(=O)O)=CCS[C@H]12)c1csc(N)n1, Cc1ccc(CN2CCCOCCS2(=O)=O)cc1, COc1ccc(CN2[C@@H](CC(=O)O)c3cc(F)ccc3S2(=O)=O)cc1, COCCN1CCN(C(=O)c2sc3ncnc(NCC4CCCO4)c3c2C)CC1 (stereo unspecified), COc1ccccc1N1CCN(CCN2C(=O)c3ccccc3C(C)(C)C2=O)CC1, O=C1C(c2ccccn2)=[N+]([O-])c2ccccc21, CS(=O)(=O)NC(=O)CCC/C=C\C[C@H]1C(=O)C[C@@H](O)[C@@H]1/C=C/[C@H](O)COc1ccccc1, O=C(OCc1ccccc1)c1ccc(O)cc1, C/C=C(\C)C(=O)O[C@H]1CC(C)=C2C(=O)C=C(C)C2[C@@H]2OC(=O)[C@@](C)(OC(=O)C=C(C)C)C21 (stereo partly specified), CC[C@H](C)CCCCC(=O)N[C@@H](CCN)C(=O)N[C@H](C(=O)N[C@@H](CCN)C(=O)N[C@H]1CCNC(=O)[C@H]([C@@H](C)O)NC(=O)[C@H](CCN)NC(=O)[C@H](CCN)NC(=O)[C@H](CC(C)C)NC(=O)[C@@H](CC(C)C)NC(=O)[C@H](CCN)NC1=O)[C@@H](C)O (X4-[Dab]T[Dab][Dab][Dab][dL]L[Dab][Dab]T; lactam 4-C), Cc1cc(C)cc(CN2CCc3nnc(C(NS(C)(=O)=O)C(C)C)n3CC2)c1 (stereo unspecified), O=C(c1cccc(F)c1)N1CCC2(CCCN(Cc3ccncc3)C2)CC1, COC1C[C@@H](O[C@@H]2C(C)C(=O)OC(C)C(C)C(O)C(C)C(=O)[C@@]3(CO3)CC(C)C(OC3OC(C)CC(N(C)C)C3O)C2C)OC(C)[C@@H]1O (stereo partly specified), COc1ccc2[nH]cc(CCNc3ncnc4ccc(-c5ccc(C(=O)N(C)C)cc5)cc34)c2c1
